PostGolgi ctrl: yeast control strain growth, post-Golgi counter-screen | inhibition, % at 10 µM | AID 738 | efflux-deficient yeast background strain, growth absorbance A615, 16 h | 98,000 tested, 5% active
Measles CPE: protection of cells from measles virus. protection (pct of control), % at 4 µM. Measles virus-infected cells, CPE protection, absorbance. 140,000 tested, 1.5% active; in the data active = protection mostly above about 24%, no sharp cut-off; inactive = mostly below about 26%
MT1-MMP txn act: activates MT1-MMP transcription | activation factor at 10 µM | 86,000 tested, 0.16% active | HT1080 MT1-MMP promoter luciferase reporter, luminescence, overnight; stronger effect = higher value;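 active = activation factor of at least 2 for MT1-MMP transcription at 10 µM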
PostGolgi yeast: growth inhibition of a yeast mutant, post-Golgi transport screen; inhibition, % at 10 µM; 98,000 tested, 0.9% active; post-Golgi transport phenotypic cell assay;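 note: yeast cells grown in 1536-well plates; yeast grown about 18 h at 30C before absorbance read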
Numbers stand for hits; . = inactive; / = no result shown. Hits are enriched below; roughly 5.3% of the tested compounds scored in any of these assays. Cut-off read from the data, not from the text of the source, unless noted: active = inhibition above about 30%; inactive = the rest.

SMILES | PostGolgi ctrl | Measles CPE | MT1-MMP txn act | PostGolgi yeast
O=C(NC1CCN(C(=O)N2c3ccccc3Sc3ccccc32)CC1)c1ccccc1F | . | 41 | / | .
Cc1ccc(NC(=O)CSc2nnc(CCNC(=O)OC(C)(C)C)o2)c(C)c1 | 35 | . | . | .
COc1cc(C)ccc1OCCOCCOc1cc(C)c(C)cc1Br | / | . | / | /
Cc1nc(NCCc2ccccc2)c2oc3ccccc3c2n1 | 51 | . | . | .
Cc1ccc(N(C)C(=O)N2CCN(S(=O)(=O)c3c(C)cc(C)cc3C)CC2)cc1 | . | . | . | .
N#Cc1cn(CCOc2ccc(F)cc2)c2ccccc12 | / | . | . | /
C=CCSc1nncn1/N=C/c1ccc(OC)cc1 | . | . | 2 | .
CCOC(=O)c1nn(-c2ccc(Br)cc2)cc1C(=O)c1cccc2ccccc12 | 31 | . | / | .
C=CCCC(=O)Nc1nc(C)c(-c2csc(Nc3cc(OC)ccc3OC)n2)s1 | 33 | . | / | .
COc1cc(/C=c2\sc3n(c2=O)C(c2ccccc2)C(c2ccccc2)=NN=3)ccc1O (centres undefined) | 32.7 | . | . | .
CCOc1ccc(/C=N/n2c(SC)nnc2-c2ccccc2)cc1OCC | . | . | / | .
CC(C)CNC(=S)NC(=O)c1ccc([N+](=O)[O-])cc1 | 32 | . | / | .
COc1cc(-c2nc(-c3ccccc3)c(-c3ccc(F)cc3)[nH]2)cc2c1OCO2 | / | . | / | /
Cc1ccn2cc(CNS(=O)(=O)c3ccc(Cl)s3)nc2c1 | . | 29 | / | .
N#CC(c1ccc(Cl)cc1)c1ccc(Cl)nn1 (centres undefined) | . | . | . | .
O=C(Nc1nc2ccccc2n1CCOc1ccc(Cl)cc1)c1ccco1 | 48.8 | 40.0 | / | .
COC(=O)c1cccc(NC(=O)CSc2nc3cccnc3n2C)c1 | . | 63 | . | .
O=C(NCCc1nc2ccccc2[nH]1)/C(=C/c1ccc2c(c1)OCO2)NC(=O)c1ccccc1Cl | / | . | / | /
CCc1ccc(OCCOCC(O)CN(CCO)CCO)cc1 (centres undefined) | / | . | / | /
COCCN=C1Sc2nc3c(C)cccc3cc2CN1Cc1ccco1 | . | . | . | .
COc1ccccc1CNC(=O)c1cc2c(C)nn(Cc3ccc(F)cc3)c2s1 | 33 | . | . | .
O=S(=O)(NCC(c1cccnc1)N1CCN(c2ccccc2F)CC1)c1cccs1 (centres undefined) | 35 | . | / | 62
COc1ccc(Nc2nc(N3CCCC3)c3ccccc3n2)cc1 | . | 63 | . | .
CO/N=C(\Cn1ncc(N2CCCC2)c(Br)c1=O)c1ccc(Cl)cc1 | . | . | . | .
COC(=O)C1CSC(C(=O)OC)N1C(=O)Nc1c(C)cccc1C (centres undefined) | 38 | . | / | .
SMILES | PostGolgi ctrl | Measles CPE | MT1-MMP txn act | PostGolgi yeast
Cc1ccc(C2CC(=O)c3cnn(-c4nc(C)cc(C)n4)c3C2)cc1 (centres undefined) | / | . | / | /
O=C(CN(c1ccccc1)S(=O)(=O)c1ccccc1[N+](=O)[O-])NN=C1CCCCCCC1 | . | . | / | .
CC(C)c1ccc(NC(=O)c2snc3ccc(Cl)cc23)cc1 | / | . | / | /
CCOc1ccc(C(=O)N(CN2CCCC2=O)c2ccc(C)cc2)cc1 | / | . | . | /
CC12CCC(C(=O)N(NC(=O)c3cc(Cl)ccc3O)C1=O)C2(C)C (centres undefined) | . | . | / | .
[O-]/[N+](=C/c1ccc(F)cc1)c1ccccc1 | 33 | . | . | .
COc1ccccc1OCCCc1c(C)n[nH]c1C | 100 | . | . | 109
c1ccc2c(N3CCCC3)nc(-c3ccncc3)nc2c1 | 61 | . | . | 57
COc1cc(CN(C(=S)NCC(=O)NC2CCCC2)C2CCCC2)cc(OC)c1OC | / | . | / | /
COc1cccc(-n2c(Cc3cc(=O)[nH]c(=O)[nH]3)nnc2SCc2cccnc2)c1 | . | 44 | . | .
CCc1ccc(-c2cc(C(F)(F)F)n3nc(C(=O)Nc4c(C)nn(Cc5ccc(F)cc5)c4C)cc3n2)s1 | . | . | / | .
Nc1c(C(=O)NCc2ccco2)sc2nc(N3CCOCC3)c3c(c12)CCCC3 | 33 | . | . | .
Oc1ccc(NCc2ccccc2OCc2ccccc2)cc1 | / | 41 | / | /
COC(=O)c1ccc(C(NC(=O)c2ccco2)[C@]2(C)C[C@H]2C2CCCCC2)cc1 (some centres undefined) | / | / | . | /
CC1CCC(C(C)C)C(OC(=O)CSc2nc(N)cc(=O)[nH]2)C1 (centres undefined) | 42 | . | . | .
Cc1ccc(C)c(S(=O)(=O)NCC(=O)Nc2sc3c(c2C(N)=O)CCC(C)C3)c1 (centres undefined) | . | . | / | .
CCSc1nc2c(c(=O)n1Cc1ccccc1)SC(C)C2 (centres undefined) | 33.4 | . | . | .
CCSc1nnc(CNc2ccc(F)cc2)n1CC1CCCO1 (centres undefined) | . | 46 | . | .
O=C(NCC(=O)N(c1ccc2c(c1)OCO2)C(C(=O)NC1CCCC1)c1cccs1)c1ccco1 (centres undefined) | . | 66 | . | .
Cn1c(-c2c(N)n(CCCc3ccccc3)c3nc4ccccc4nc23)nc2ccccc21 | . | . | . | .
O=C(Nc1ccc(Cl)cc1)c1cc(S(=O)(=O)N2CCOCC2)cs1 | . | 78 | / | .
CCC(=O)Nc1cccc(Oc2nc(C)cc(C)c2C#N)c1 | . | . | / | .
O=C(COc1ccc(F)cc1)NNC(=O)c1cc2ccccc2oc1=O | / | . | / | /
CCOC(=O)c1c(CN2CCCCC2)n(C)c2cc(Br)c(O)cc12 | . | . | / | .
Cc1cccc(/C=C2/SC(=O)N(Cc3ccccc3Cl)C2=O)n1 | 38.6 | . | / | .
SMILES | PostGolgi ctrl | Measles CPE | MT1-MMP txn act | PostGolgi yeast
CN(C)S(=O)(=O)c1ccc(Cl)c(NC(=O)CSc2nc3ccccc3c(=O)n2CCCN2CCOCC2)c1 | / | . | / | /
COc1ccc(N(CC(=O)Nc2ccccc2C(=O)NCCc2ccccc2)S(C)(=O)=O)cc1OC | . | . | . | .
COc1ccc(-c2nc(-c3ccccc3)nc(Cl)c2C#N)cc1 | . | . | / | .
CC(=O)Nc1cc(C(=O)N2CCc3ccccc3C2)ccc1Sc1ccc(Cl)cc1 | / | . | / | /
CN(c1ccccc1)S(=O)(=O)c1cccc(NC(=O)Nc2ccc(Cl)cc2C#N)c1 | / | 25 | / | /
COC(=O)c1ccc(C(NC(=O)OCc2ccccc2)/C(F)=C/[C@@H](C)C(=O)NCc2cc(C)on2)cc1 (some centres undefined) | / | / | . | /
COCC(=O)Nc1cccc(C(F)(F)F)c1 | . | 37.1 | . | .
O=c1c2c(nc3cc(-c4ccc(F)cc4)[nH]n13)CCCC2 | . | . | / | .
O=[N+]([O-])c1ccccc1/C=N/n1c(-c2cccnc2)n[nH]c1=S | / | . | / | /
COc1ccccc1-n1c(SCc2cc(=O)oc3cc(O)ccc23)nc2ccccc2c1=O | / | . | / | /
N#CC(C#N)=Cc1cn(-c2ncc(C(F)(F)F)cc2Cl)c2ccccc12 | 43 | . | / | .
O=C(Nc1ccc2c(c1)OCO2)C1CC(c2ccc(Cl)cc2)=NO1 (centres undefined) | . | 39.8 | . | .
Cc1ccc(N(CN2CCCC2=O)C(=O)c2ccc(OC(C)C)cc2)cc1 | 32 | . | . | .
O=C(CCc1ccccc1)N1CCN(c2ccc(Cl)cc2)CC1 | . | . | . | .
CC(=O)N1CC[n+]2c(-c3ccc(Cl)cc3Cl)csc21 | / | . | / | /
COc1ccc(C(c2c[nH]c3ccccc23)c2c[nH]c3ccccc23)cc1O | 54 | . | / | .

Screening results (PubChem BioAssay)
